# Screening results deposited in PubChem BioAssay by National Center for Advancing Translational Sciences (NCATS).
# Compounds with a hit are over-represented: about 21% of the library has one in this group of screens.
# DRD3 antagonist: qHTS of D3 Dopamine Receptor Antagonist: qHTS | D(3) dopamine receptor (Homo sapiens), P35462 | AID 652054, 2013 | max response, negative = inhibition, % | 360,000 tested, 2.5% active | D3R cells, DiscoveRx beta-arrestin luminescence, antagonist mode; stronger effect = lower value; in the data active means max response below about -50%; inconclusive means no clear call, values can overlap the other calls
# Target sequence (P35462 whole entry, looked up): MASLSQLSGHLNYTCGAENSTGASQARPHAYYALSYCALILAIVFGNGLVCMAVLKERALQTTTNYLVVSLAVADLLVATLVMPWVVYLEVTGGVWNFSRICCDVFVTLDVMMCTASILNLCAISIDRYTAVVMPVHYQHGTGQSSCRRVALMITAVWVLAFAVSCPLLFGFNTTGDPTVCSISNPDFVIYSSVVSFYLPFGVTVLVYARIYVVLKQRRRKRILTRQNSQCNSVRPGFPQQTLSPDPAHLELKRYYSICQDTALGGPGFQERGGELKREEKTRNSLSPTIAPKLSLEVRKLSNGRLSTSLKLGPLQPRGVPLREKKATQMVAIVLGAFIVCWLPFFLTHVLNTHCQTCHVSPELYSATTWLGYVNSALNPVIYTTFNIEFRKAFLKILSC
#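 Cells plated overnight at 1500 cells/well, then exposed to library compounds with dopamine controls for 90 minutes at 37 degrees C. DiscoveRx reagent added for 30–60 minutes at room temperature; luminescence read, quantitative HTS format.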
# D3 ag: qHTS of D3 Dopamine Receptor Agonist: qHTS; D3R DiscoveRx beta-arrestin cells, luminescence, 90 min; max activation, %; 410,000 tested, 0.58% active; in the data active means max activation above about 30%
#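 Cells at 1500/well, incubated overnight, then treated with pinned compounds (dopamine as control) for 90 min at 37 degrees C. DiscoveRx reagent added for 30 - 60 minutes at room temperature; luminescence read.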
# DT40 TDP1 CPT: qHTS for Inhibitors of human tyrosyl-DNA phosphodiesterase 1 (TDP1): qHTS in cells in presence of CPT | chicken DT40 Tdp1-/-;hTDP1 cells + 20 nM CPT, ATP luminescence, 48 h | Potency, µM (highest dose often 46.2 µM), most hits filed as inhibitors | 420,000 tested, 12% active; further: nearly all actives have a fitted effect of over 55% in size
#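 Chicken DT40 Tdp1-/- cells stably complemented with human TDP1 were seeded at 400 cells/well in medium containing 20 nM camptothecin, exposed to pin-transferred compounds, and grown at 37 °C for at least 48 hr. Viability was read as ATP luminescence.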
# TDP1 cell noCPT: qHTS for Inhibitors of human tyrosyl-DNA phosphodiesterase 1 (TDP1): qHTS in cells in absence of CPT. DT40 Tdp1-/- hTDP1 cells, no CPT, ATP luminescence, 48 h. Potency, µM (series often up to 46.2 µM), usual class: inhibitors. 420,000 tested, 15% active. AID 686978, 2013; further: nearly all actives have a fitted effect of over 55% in size
#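 Camptothecin absent (DMSO only). Human TDP1-complemented DT40 knockout cells, 400 cells/well, 37 °C for minimum 48 hr; ATP measured via CellTiter-Glo, 30 min dark incubation, luminescence.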
# ClpP mod: qHTS Assay for Activators of ClpP. ATP-dependent Clp protease proteolytic subunit (Bacillus subtilis (strain 168)), P80244. purified B. subtilis ClpP, FRET peptide cleavage, 20 min. Potency, µM (titrated, usually from 57.5 µM). 340,000 tested, 1.9% active. AID 651965, 2013; active means well fitted falling curve with a large enough effect; inconclusive means small, poorly fitted or top-dose-only effect; inactive means no such curve, though single readings can be large or run the other way; further: the source files actives as falling curves though it sought activators and does not explain the sign; nearly all actives have a fitted effect of over 65% in size
# Target sequence (P80244 whole entry, looked up): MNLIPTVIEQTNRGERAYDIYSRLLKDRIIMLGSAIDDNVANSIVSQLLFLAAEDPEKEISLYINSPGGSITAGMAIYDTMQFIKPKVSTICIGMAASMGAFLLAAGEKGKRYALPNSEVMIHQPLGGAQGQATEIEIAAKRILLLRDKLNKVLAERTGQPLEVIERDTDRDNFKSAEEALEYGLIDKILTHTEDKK
#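 ClpP 10 microg/mL final, pH 8 Tris/KCl buffer with BSA, glycerol, Tween-20; compound pinned in; FRET-FV substrate; RT 20 min; Ex320/Em430; ΔFRET vs ADEP 5.8 microM, DMSO, no enzyme.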
# IL1B secr inh: qHTS for Inhibitors of Inflammasome Signaling: IL-1-beta AlphaLISA Primary Screen; activity change, % at 57.5 µM; AID 743279, 2014; THP-1 LPS/ATP IL-1B secretion, AlphaLISA, 16 h; stronger effect = lower value; 360,000 tested, 4.7% active; in the data active means activity change below about -50%; inconclusive means mostly about -30% to -49%
#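 THP-1 cells pretreated 1 hr with compounds (up to 57.5 uM final), then stimulated with LPS (250 ng/mL final) plus ATP (1.25 mM final); secreted IL-1B measured by AlphaLISA after 16 hr, decreased signal indicating inhibition.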
# A number is an active result; - = inactive; ? = inconclusive; . = no result given. Unless noted, the call rests on the fitted dose curve; in most records, active means well fitted inhibition curve with a large enough effect; inconclusive means small, poorly fitted or top-dose-only effect; inactive means flat fitted curve, though single readings scatter.
SMILES,DRD3 antagonist,D3 ag,DT40 TDP1 CPT,TDP1 cell noCPT,ClpP mod,IL1B secr inh
COC(=O)[C@]12CCCCC=C1N(Cc1ccccc1)C(=O)[C@H](CC(=O)N1CCCC1)C2,-,-,?,?,-,-
COc1ccc(OC)c(CCNC(=O)c2cnn(-c3ccccc3)c2-n2cccc2)c1,.,-,23µM,1.8µM,-,.
Cn1c(SCc2ccccc2Cl)nc2c1c(=O)[nH]c(=O)n2C,-,-,-,-,.,-
Cc1oc2c(C)c3oc(=O)c(CC(=O)N4CCCCC4)c(C)c3cc2c1C,.,-,21µM,21µM,-,.
Cc1c(C(=O)N2CCOCC2)oc2c1-c1nn(CC(=O)NCc3cccc(Cl)c3)cc1CC2,.,-,?,16.4µM,-,.
CCC(C)Oc1cccc(C(=O)Nc2ccccc2N2CCOCC2)c1 (configuration not stated),-,-,?,18µM,-,-
CCCCCN1C(C(=O)c2ccccc2)=C(OC(=O)CC)c2ccccc2S1(=O)=O,.,-,4.6µM,5.2µM,-,.
CCC(CO)Nc1ccn2nc(-c3cccc(Cl)c3)cc2n1 (configuration not stated),-,-,23.1µM,23.1µM,-,-
Cc1ccccc1-c1nc(CS(=O)(=O)CC(=O)Nc2cc(F)ccc2F)c(C)o1,-,-,?,20.6µM,-,-
O=C(Cc1ccccc1)NC(Nc1cccc2ccccc12)C(Cl)(Cl)Cl (configuration not stated),-,-,?,26µM,-,-
CC1CN(S(=O)(=O)c2cccc(-c3csc(-c4ccccc4)n3)c2)CC(C)O1 (configuration not stated),?,-,?,25.9µM,-,-
COc1cc2c(ccc3cc(OC)c(OC)c(O)c32)cc1O,-,-,7.3µM,9.2µM,-,-
Cc1ccccc1C(=O)N1CCC(C(=O)Nc2ccccc2N2CCCC2)CC1,-,-,-,-,.,-
CN(CC(=O)Nc1cccc(S(=O)(=O)NC2=NCCCCC2)c1)Cc1ccc(C(C)(C)C)cc1,-,-,29µM,21µM,.,?
Cc1cc(CSc2ccccc2)ccc1NC(=O)c1ccc(Cl)c([N+](=O)[O-])c1,-,-,?,?,-,?
COc1ccc(-c2nc3ccccc3s2)cc1NC(=O)COc1ccc(C)cc1,.,-,.,.,?,.
Cc1cccc(N2CC(C(=O)O)CC2=O)c1C (configuration not stated),-,-,-,-,.,-
CCOc1cccc(C(=O)N(Cc2ccc(F)cc2)Cc2ccco2)c1,.,-,23.1µM,16.4µM,-,.
CCOc1ccc(NC(=O)NC2CCCCCCC2)cc1,-,-,-,-,-,-
Cc1ccc(OCC(=O)N(Cc2ccco2)c2ccccn2)cc1,.,-,?,-,-,.
CC(=O)N1CCCC1c1nc2ccccc2n1Cc1ccccc1 (configuration not stated),.,-,-,-,-,.
COc1cccc(CNc2nc3cc(-c4cscc4C)sc3c(=O)n2C)c1,-,-,?,21µM,?,-57
C[C@@H](C(=O)NCCc1ccccc1)N1C(=O)N2CCc3c([nH]c4ccccc34)[C@@]2(C)C1=O,-,-,18.4µM,?,-,-
COCc1[nH]nc2c1C(c1ccc(OC)cc1)C(C#N)=C(N)O2 (configuration not stated),-,-,?,-,-,-
NC(=O)COc1ccc(NC(=O)OCc2ccccc2)cc1,-,-,-,-,32µM,-
SMILES,DRD3 antagonist,D3 ag,DT40 TDP1 CPT,TDP1 cell noCPT,ClpP mod,IL1B secr inh
Cc1cccc(NC(=O)c2cc(-c3cc(Cl)ccc3O)n[nH]2)c1,-,-,?,?,-,-
CCOc1cccc(OCCCn2c(-c3ccc(Br)cc3)nc3ccccc3c2=O)c1,.,-,-,-,-,.
COc1ccc(C(=O)c2sc(Nc3cccc(OC)c3)c(C(=O)Nc3cccc(C)c3C)c2N)cc1,-,-,18µM,10µM,-,-
COc1ccc(Oc2ncc(CN3CCN(c4ccccc4)CC3)s2)cc1,-,35,?,?,-,-
CCOC(=O)c1cc2[nH]c3ccccc3c2[n+](-c2ccc([N+](=O)[O-])cc2)c1C,-,-,?,?,-,-
O=C(C1=C[C@H](c2coc3ccccc3c2=O)C[C@H](OCCCCO)O1)N1CCN(Cc2ccc3c(c2)OCO3)CC1,-,-,21µM,16µM,-,.
CCCn1c(Nc2nc3ccccc3n2C)nc2ccccc21,-102,-,-,?,-,-99
CC(=O)c1ccc(N2CCN(C(=O)NCc3noc4ccc(C)cc34)CC2)cc1,.,-,?,?,-,.
O=C(NC1CCCCCCC1)c1ccccc1O,-,-,?,?,28µM,-
Cc1ccc(CN2C(=O)C(=O)c3cc(Br)cc(C)c32)cc1,.,-,2.3µM,1.5µM,-,.
CCN(CC)CCNC(=O)c1cc(-c2ccc(Br)s2)nc2ccccc12,?,-,18µM,18µM,-,?
CC(C)(C)OC(=O)N(CCc1ccccc1)Cc1ccccc1OCc1cccc(NC(=O)C2CC2)c1,-,-,?,?,-,-
Cc1ccccc1CNC(=O)C(C)N(c1ccccc1)S(C)(=O)=O (configuration not stated),.,-,-,-,-,.
CC1=C(C(=O)Nc2ccc(C)cc2Cl)C2(CCCCCC2)OC1=O,.,-,?,?,-,.
O=C(NCc1ccc(Cl)c(Cl)c1)c1cc(C2CCCCN2C(=O)OCCF)on1 (configuration not stated),-,-,23µM,23µM,-,-
Cc1ccc(C)c(Cn2ncc3ccccc32)c1,-,-,-,?,.,-
Cc1ccc(OCc2nc3ccccc3n2CC(C)C)cc1,.,-,?,23µM,-,.
Cc1ccc(C)c(C(O)c2ncc(-c3ccc(C(F)(F)F)cc3)[nH]2)c1 (configuration not stated),-,-,?,?,-,-
COc1ccc(C#Cc2c(-c3ccsc3)oc3ccc(N4CCOCC4)cc23)cc1,-,-,?,-,-,-
